Where “and” joins values, the source holds several entries; their conditions need not be identical. Equal entries are not always repeated. Entries with a potency or affinity are not part of this list.
Assays:
Staphylococcus aureus = conditions: Concentration 20 uM, ASSAY_TEST Inhibition of Bacterial Growth, detection method Absorption (OD600), MEDIA CAMHB, plate type 384well, NBS, CORNING #3640, time 18 hr
Escherichia coli = conditions: Concentration 20 uM, ASSAY_TEST Inhibition of Bacterial Growth, detection method Absorption (OD600), MEDIA CAMHB, plate type 384well, NBS, CORNING #3640, time 18 hr

Question: Which Inhibition (Staphylococcus aureus) does the source give for `C[C@@H]1O[C@@H](OC[C@H]2O[C@@H](Oc3c(-c4ccc(O)c(O)c4)oc4cc(O)cc(O)c4c3=O)[C@H](O)[C@@H](O)[C@@H]2O)[C@H](O)[C@H](O)[C@H]1O` [RUTIN] here?
Answer: 17.86%

Question: And the Inhibition (Escherichia coli)?
Answer: 2.05%

Question: How did the Inhibition (Staphylococcus aureus) turn out when `O=c1c(O[C@@H]2O[C@H](CO)[C@@H](O)[C@H](O)[C@H]2O)c(-c2ccc(O)c(O)c2)oc2cc(O)cc(O)c12` [ISOQUERCETIN] was run?
Answer: 18.79%

Question: And the Inhibition (Escherichia coli)?
Answer: -1.78%

Question: How did the Inhibition (Staphylococcus aureus) turn out when `CCC(C)(C)/N=C(\NC#N)Nc1cccnc1` was run?
Answer: 1.37%

Question: What about the Inhibition (Escherichia coli) of the same compound?
Answer: -2.42%

Question: What does the source list for `Cl.c1ccc(CC2=NCCN2)cc1` [TOLAZOLINE HYDROCHLORIDE]?
Answer: Inhibition (Staphylococcus aureus): 7.13%; Inhibition (Escherichia coli): 4.19%

Question: Which Inhibition (Staphylococcus aureus) does the source give for `CCCN[C@H]1CCc2nc(N)sc2C1` [PRAMIPEXOLE] here?
Answer: -18.52%

Question: What about the Inhibition (Escherichia coli) of the same compound?
Answer: 2.75%

Question: With `Cl.c1ccc2c(c1)CCCC2C1=NCCN1` (stereo unspecified) [TETRAHYDROZOLINE HYDROCHLORIDE] as the compound, how does the Inhibition (Staphylococcus aureus) read?
Answer: 17.23%

Question: What about the Inhibition (Escherichia coli) of the same compound?
Answer: 7.52%

Question: Which results are given for `CCC(CO)NCCNC(CC)CO` (stereo unspecified)?
Answer: Inhibition (Staphylococcus aureus): 8.81%; Inhibition (Escherichia coli): 2.87%

Question: What does the source list for `N[C@@H](Cc1cc(I)c(Oc2cc(I)c(O)c(I)c2)c(I)c1)C(=O)O` [LEVOTHYROXINE]?
Answer: Inhibition (Staphylococcus aureus): -5.39%; Inhibition (Escherichia coli): -12.96%

Question: For `c1ccc2[nH]c(-c3cscn3)nc2c1` [THIABENDAZOLE], which Inhibition (Staphylococcus aureus) is on record?
Answer: 9.35%

Question: What about the Inhibition (Escherichia coli) of the same compound?
Answer: 1.68%

Question: What does the source list for `O=C1Nc2ccc(Cl)cc2[C@@](C#CC2CC2)(C(F)(F)F)O1` [EFAVIRENZ]?
Answer: Inhibition (Staphylococcus aureus): 10.66%; Inhibition (Escherichia coli): -2.05%

Question: Which Inhibition (Staphylococcus aureus) does the source give for `Cl.NC12CC3CC(CC(C3)C1)C2` [AMANTADINE HYDROCHLORIDE] here?
Answer: 17.85%

Question: And the Inhibition (Escherichia coli)?
Answer: -0.07%

Question: With `CC(=O)OCC(=O)[C@@]1(O)CC[C@H]2[C@@H]3CCC4=CC(=O)CC[C@]4(C)[C@H]3C(=O)C[C@@]21C` [CORTISONE ACETATE] as the compound, how does the Inhibition (Staphylococcus aureus) read?
Answer: 12.24%

Question: And the Inhibition (Escherichia coli)?
Answer: 5.41%

Question: For `C[C@@H]1C[C@H]2[C@@H]3CCC4=CC(=O)C=C[C@]4(C)[C@@]3(F)[C@@H](O)C[C@]2(C)[C@@]1(O)C(=O)CO` [DEXAMETHASONE], which Inhibition (Staphylococcus aureus; 20 µM) is on record?
Answer: -14.23% and -13.77%

Question: What about the Inhibition (Escherichia coli; 20 µM) of the same compound?
Answer: 5.83% and 4.46%

Source: ChEMBL document CHEMBL4513141, “CO-ADD screening of NIH (USA) - Clinical Collection” (2021)
